The source of these data is PubChem BioAssay (NCI).

What all share (assay): NCI-60 one-dose screen, 48 h (100 = growth as untreated, 0 = no growth, -100 = all killed)
What all share (conditions): 10 µM unless noted

Assay [1] relates to HCT-15 colon.
The test system of assay [2] is HT29 colon.
The subject of assay [3] is SNB-75 CNS.
The test system of assay [4] is SNB-19 CNS.
Assay [5] relates to U251 CNS.
In assay [6] the test system is PC-3 prostate.
In assay [7] the test system is SK-MEL-5 melanoma.
In assay [8] the test system is UACC-62 melanoma.
The subject of assay [9] is LOX IMVI melanoma.
Assay [10] concerns SK-MEL-28 melanoma.
For assay [11], the system named is SK-MEL-2 melanoma.
Assay [12] has as its system EKVX NSCLC.
Assay [13] relates to SN12C renal.
In assay [14] the test system is UO-31 renal.
Assay [15] deals with TK-10 renal.
Assay [16] deals with ACHN renal.
Assay [17] relates to CAKI-1 renal.
The test system of assay [18] is A498 renal.
The subject of assay [19] is CCRF-CEM leukemia.
Assay [20] deals with MOLT-4 leukemia.

The panel holds about 83,000 compounds, 20% with a hit somewhere; the sample as a whole holds those more often.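 Assay: single dose, 48 h. Readout: percent growth (0 = no net growth; negative = cell death). Active: <10.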 Values without a mark were called inactive. Activity calls are given as the source filed them.

On to `CN1CCN(c2c(F)cc(NC3=C(Cl)C(=O)c4ncccc4C3=O)cc2F)CC1`, for which the growth in assay [1] was 63.3%; in assay [2], 104%; in assay [3] it was 87.8%; in [4], 101%; in assay [5], 103%; in [6], 88.5%. In addition, the growth is 100% in [7]; 100% in [8]; 5.89% (active) in assay [9]; 69.8% in assay [10]; 99.2% in assay [11]; 91% in assay [12]. In addition, the growth in assay [13] was 84.2%; in [14], 34.3%; in assay [15], 66.9%; in assay [16] it was -63% (active); in [17], 62.2%; in [18], 88.1%. The growth was 5.66% (active) in assay [19] and 0.45% (active) in assay [20].

Consider `NC(=O)c1ccc[n+](CC(=O)N2CCN(c3cc4c(cc3F)c(=O)c(C(=O)O)cn4C3CC3)CC2)c1`, for which the growth in [1] is 81.8%; in assay [2], 99.3%; in assay [3] it was 88.2%; in assay [4], 92.6%; in assay [5] it was 88.4%; in assay [6] it was 88.9%. The growth in [7] was 93.7%; in assay [8], 59.2%; in assay [9], 43%; in assay [10], 75.8%; in [11], 95.9%; in [12], 106%. The growth in [13] was 58%; in [14], 74.3%; in assay [15], 116%; in assay [16], 84.5%; in assay [17] it was 96.9%; in assay [18] it was 101%. Also, the growth is -25.2% (active) in assay [19] and 26.6% in assay [20].

In the case of `Cc1c2c(cc[n+]1Cc1ccccc1)c1ccc(OCc3ccccc3)cc1n2Cc1ccccc1`, the growth in assay [1] was 39.2%; in assay [2] it was -48.7% (active); in [3], -18% (active); in assay [4], -13.3% (active); in assay [5] it was -80.2% (active); in [6], -44.8% (active). For the same compound, the growth in assay [7] is -99.4% (active); in [8], -87.1% (active); in [9], -93.2% (active); in [10], -56.5% (active); in assay [11] it was -36% (active); in assay [12], -28.8% (active). Moreover, the growth in [13] is -86.6% (active); in [14], -18.2% (active); in assay [15], 11.8%; in assay [16], 8.54% (active); in [17], -5.76% (active); in assay [18], -34.5% (active). Further, the results for the growth in assay [19] and in [20] were -16.2% (active) and -51% (active), respectively.

`CC(C)(O)C1CCCN1C(=O)c1ccccc1I` (centres undefined): the growth in assay [1] was 98.7%; in [2] it was 95.4%; in assay [3], 100%; in assay [4] it was 78.2%; in [5], 98.3%; in [6], 80.7%. Also, the growth in assay [7] was 92.9%; in assay [8], 64.3%; in assay [9], 101%; in assay [10] it was 105%; in assay [11], 132%; in [12] it was 97.7%. For the same compound, the growth in assay [13] is 95%; in assay [14], 82.7%; in assay [15], 107%; in assay [16], 105%; in [17], 88.2%; in [18], 73.6%. Also, the values for the growth in assay [19] and in assay [20] were 41.1% and -67.6% (active), respectively.

Take `COc1cccc2cc(-c3cc4ccccc4[nH]3)/c(=N/C(=S)Nc3ccc(C)cc3)oc12`: the growth in assay [1] was 72%; in assay [2] it was 86.3%; in [3] it was -8.91% (active); in assay [4], 52.8%; in assay [5], 74.9%; in [6], 55.6%. For the same compound, the growth in assay [7] was 73.8%; in assay [8], 65.7%; in [9], 71.2%; in assay [10], 78.4%; in assay [11], 85%; in assay [12] it was 60.9%. For the same compound, the growth in assay [13] is 77.6%; in assay [14] it was 85.3%; in assay [15], 94.3%; in assay [16], 27.9%; in assay [17] it was 19.2%; in [18] it was 63%. Further, in [20], the growth was 101%.

For `CC(C)Cc1ccc(C(C)C(=O)NCc2ccc(Cn3c(=O)sn(-c4ccc(Cl)cc4)c3=O)cc2)cc1` (centres undefined), the growth was 83.2% in assay [1]; 75.6% in assay [2]; 79.4% in [3]; 83.9% in [4]; 65.5% in assay [5]; 82.8% in assay [6]. In addition, the growth in assay [7] is 94.1%; in [8] it was 66.4%; in assay [9], 76.1%; in assay [10], 77%; in assay [11], 107%; in assay [12], 82.6%. The growth was 84.1% in [13]; 65.4% in [14]; 74.2% in [15]; 56.5% in [16]; 74.7% in [17]; 95% in assay [18]. In addition, the values for the growth in assay [19] and in assay [20] were 96.2% and 85.7%, respectively.

Take `Clc1ccc(N2N=C(c3cccc(Nc4ccncc4)c3)CC2c2ccc(Br)cc2)cc1` (centres undefined): the growth was -74.7% (active) in assay [1]; -2.76% (active) in assay [2]; 79.2% in [3]; 80.8% in assay [4]; -41.5% (active) in [5]; 22% in [6]. Moreover, the growth in assay [7] was 68.6%; in [8], 101%; in assay [9], -96% (active); in assay [10], -85.5% (active); in assay [11], 94.7%; in assay [12], 77.9%. The growth in [13] is 54.3%; in assay [14], 43.2%; in assay [15] it was 62.3%; in assay [16], 2.34% (active); in assay [17], 27.3%; in assay [18], 71.6%. For the same compound, the values for the growth in [19] and in [20] were 3.27% (active) and -0.295% (active), respectively.

On to `Clc1cc(Cl)cc(N2N=C(c3cccc(Nc4ccncc4)c3)CC2c2ccc3c(c2)OCO3)c1` (centres undefined), for which the growth was -66.7% (active) in assay [1]; 0.164% (active) in [2]; 67.5% in assay [3]; 81.9% in [4]; -43.6% (active) in assay [5]; 28.7% in assay [6]. Also, the growth in assay [7] was 58.9%; in [8] it was 97.6%; in assay [9], -84.3% (active); in assay [10] it was -82.4% (active); in assay [11], 81.7%; in [12], 78.8%. For the same compound, the growth in assay [13] is 64.6%; in [14], 39.5%; in [15] it was 65.7%; in assay [16], -27.5% (active); in assay [17], 16.4%; in assay [18], 96.6%. Besides, the values for the growth in [19] and in [20] were -1.31% (active) and -0.295% (active), respectively.
